± gives the standard deviation of the averaged measurements.
Assays:
Assay in all cases: promoter activity interaction Z-score (Lux/OD deviation from empty-vector control); higher = stronger promoter induction by the compound
[1] = test system: E. coli BW25113 acrABp lux reporter
Outline: (§1)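 E. coli BW25113 luxCDABE reporter strains grew at 37°C in 40 µl LB Lennox in 384-well plates, with OD600 and luminescence read every 30 min for 12 h. After integration over 0–8 h for wild type or 1–9 h for deletion strains, wells under 10% of the median growth value were removed. Each score is the Z-transformed residual of growth-normalised luminescence fitted against a control.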

[2] = test system: E. coli BW25113 ompFp lux reporter
Outline: as §1

[3] = test system: E. coli BW25113 robp lux reporter
Outline: as §1

[4] = test system: E. coli BW25113 soxSp lux reporter
Outline: as §1

[5] = test system: E. coli BW25113 tolCp lux reporter
Outline: as §1

[6] = 2.6 µg/ml, genetic background: wild type
[7] = 2.6 µg/ml, genetic background: ΔmarA
[8] = 2.6 µg/ml, genetic background: Δrob
[9] = 2.6 µg/ml, genetic background: ΔsoxS
[10] = 5.3 µg/ml, genetic background: wild type
[11] = 5.3 µg/ml, genetic background: ΔmarA
[12] = 5.3 µg/ml, genetic background: Δrob
[13] = 5.3 µg/ml, genetic background: ΔsoxS
[14] = 10.6 µg/ml, genetic background: wild type
[15] = 10.6 µg/ml, genetic background: ΔmarA
[16] = 10.6 µg/ml, genetic background: Δrob
[17] = 10.6 µg/ml, genetic background: ΔsoxS
[18] = 21.1 µg/ml, genetic background: wild type
[19] = 21.1 µg/ml, genetic background: ΔmarA
[20] = 21.1 µg/ml, genetic background: Δrob
[21] = 21.1 µg/ml, genetic background: ΔsoxS

## CC(=O)N[C@H]1[C@@H](O[C@@H]2O[C@H](CC(O)[C@H]3O[C@@H](n4ccc(=O)[nH]c4=O)[C@H](O)[C@@H]3O)[C@H](O)[C@H](O)[C@H]2NC(=O)/C=C/CC(C)C)O[C@H](CO)[C@@H](N)[C@@H]1O (stereo not given in full) [Tunicamycin]
[1]; [6]
  promoter activity interaction Z-score: 0.13 ± 0.29
[1]; [7]
  promoter activity interaction Z-score: -0.0876 ± 0.12
[1]; [8]
  promoter activity interaction Z-score: -0.143 ± 0.18
[1]; [9]
  promoter activity interaction Z-score: -0.217 ± 0.36
[1]; [10]
  promoter activity interaction Z-score: -0.0561 ± 0.2
[1]; [11]
  promoter activity interaction Z-score: -0.914 ± 0.2
[1]; [12]
  promoter activity interaction Z-score: -0.22 ± 0.25
[1]; [13]
  promoter activity interaction Z-score: -0.179 ± 0.21
[1]; [14]
  promoter activity interaction Z-score: 0.0358 ± 0.052
[1]; [15]
  promoter activity interaction Z-score: 0.615 ± 0.22
[1]; [16]
  promoter activity interaction Z-score: -0.243 ± 0.0041
[1]; [17]
  promoter activity interaction Z-score: -0.426 ± 0.35
[1]; [18]
  promoter activity interaction Z-score: -0.24 ± 0.063
[1]; [19]
  promoter activity interaction Z-score: -0.0177 ± 0.64
[1]; [20]
  promoter activity interaction Z-score: -0.332 ± 0.11
[1]; [21]
  promoter activity interaction Z-score: -0.769 ± 0.066
[2]; [6]
  promoter activity interaction Z-score: -0.448 ± 0.043
[2]; [7]
  promoter activity interaction Z-score: -0.515 ± 0.43
[2]; [8]
  promoter activity interaction Z-score: -0.684 ± 0.075
[2]; [9]
  promoter activity interaction Z-score: -0.00783 ± 0.5
[2]; [10]
  promoter activity interaction Z-score: -0.405 ± 0.21
[2]; [11]
  promoter activity interaction Z-score: -0.484 ± 1.3
[2]; [12]
  promoter activity interaction Z-score: -0.656 ± 0.73
[2]; [13]
  promoter activity interaction Z-score: 0.307 ± 0.49
[2]; [14]
  promoter activity interaction Z-score: -0.305 ± 0.016
[2]; [15]
  promoter activity interaction Z-score: -0.602 ± 0.0081
[2]; [16]
  promoter activity interaction Z-score: -0.783 ± 0.28
[2]; [17]
  promoter activity interaction Z-score: -0.819 ± 0.56
[2]; [18]
  promoter activity interaction Z-score: -0.675 ± 0.34
[2]; [19]
  promoter activity interaction Z-score: -0.947 ± 0.57
[2]; [20]
  promoter activity interaction Z-score: -0.245 ± 0.018
[2]; [21]
  promoter activity interaction Z-score: -1.09 ± 0.71
[3]; [6]
  promoter activity interaction Z-score: -0.274 ± 0.39
[3]; [7]
  promoter activity interaction Z-score: -0.38 ± 0.41
[3]; [8]
  promoter activity interaction Z-score: -0.03 ± 0.92
[3]; [9]
  promoter activity interaction Z-score: -0.268 ± 0.31
[3]; [10]
  promoter activity interaction Z-score: 0.0974 ± 0.18
[3]; [11]
  promoter activity interaction Z-score: -1.07 ± 0.12
[3]; [12]
  promoter activity interaction Z-score: 0.0652 ± 0.47
[3]; [13]
  promoter activity interaction Z-score: 0.323 ± 0.16
[3]; [14]
  promoter activity interaction Z-score: -0.167 ± 0.13
[3]; [15]
  promoter activity interaction Z-score: -0.402 ± 0.074
[3]; [16]
  promoter activity interaction Z-score: -0.108 ± 0.64
[3]; [17]
  promoter activity interaction Z-score: -0.846 ± 0.13
[3]; [18]
  promoter activity interaction Z-score: -0.06 ± 0.16
[3]; [19]
  promoter activity interaction Z-score: 0.217 ± 0.25
[3]; [20]
  promoter activity interaction Z-score: -0.865 ± 0.29
[3]; [21]
  promoter activity interaction Z-score: -1.32 ± 0.15
[4]; [6]
  promoter activity interaction Z-score: -0.153 ± 0.24
[4]; [7]
  promoter activity interaction Z-score: -0.163 ± 0.076
[4]; [8]
  promoter activity interaction Z-score: -0.181 ± 0.11
[4]; [9]
  promoter activity interaction Z-score: -0.281 ± 0.17
[4]; [10]
  promoter activity interaction Z-score: -0.207 ± 0.12
[4]; [11]
  promoter activity interaction Z-score: -0.432 ± 0.03
[4]; [12]
  promoter activity interaction Z-score: -0.396 ± 0.41
[4]; [13]
  promoter activity interaction Z-score: -0.473 ± 0.0061
[4]; [14]
  promoter activity interaction Z-score: -0.362 ± 0.15
[4]; [15]
  promoter activity interaction Z-score: -0.417 ± 0.065
[4]; [16]
  promoter activity interaction Z-score: -0.286 ± 0.13
[4]; [17]
  promoter activity interaction Z-score: -0.66 ± 0.33
[4]; [18]
  promoter activity interaction Z-score: -0.651 ± 0.052
[4]; [19]
  promoter activity interaction Z-score: -0.805 ± 0.022
[4]; [20]
  promoter activity interaction Z-score: -0.856 ± 0.24
[4]; [21]
  promoter activity interaction Z-score: -1.4 ± 0.29
[5]; [6]
  promoter activity interaction Z-score: 0.117 ± 0.23
[5]; [7]
  promoter activity interaction Z-score: 0.186 ± 0.86
[5]; [8]
  promoter activity interaction Z-score: 0.627 ± 0.57
[5]; [9]
  promoter activity interaction Z-score: -0.42 ± 1.2
[5]; [10]
  promoter activity interaction Z-score: 0.292 ± 0.33
[5]; [11]
  promoter activity interaction Z-score: 0.228 ± 1.2
[5]; [12]
  promoter activity interaction Z-score: 0.351 ± 0.028
[5]; [13]
  promoter activity interaction Z-score: -0.0491 ± 0.37
[5]; [14]
  promoter activity interaction Z-score: 0.145 ± 0.28
[5]; [15]
  promoter activity interaction Z-score: -0.36 ± 0.22
[5]; [16]
  promoter activity interaction Z-score: 0.607 ± 0.47
[5]; [17]
  promoter activity interaction Z-score: -0.445 ± 0.3
[5]; [18]
  promoter activity interaction Z-score: 0.0528 ± 0.23
[5]; [19]
  promoter activity interaction Z-score: -0.275 ± 0.55
[5]; [20]
  promoter activity interaction Z-score: -1.04 ± 0.42
[5]; [21]
  promoter activity interaction Z-score: -0.899 ± 0.71
